{"source": "PubChem BioAssay AID2685", "about": "(National Center for Advancing Translational Sciences (NCATS), 2010)", "note": "Out of some 320,000 compounds screened, about 2,100 (0.66%) were called active. Not shown: some 53% with an inconclusive outcome. Calls come from the whole dose curve; as a rule, active = well fitted inhibition curve with a large enough effect in the signal ratio, with a control signal flat (not every such curve was filed as active); inconclusive = small, poorly fitted or top-dose-only effect, or effect the other way, or a change in a side signal; inactive = flat fitted curve, though single readings scatter; the % refers to the signal ratio. This excerpt belongs to a sample that is enriched for actives. Potency is the fitted concentration of half-maximal effect."}
{"experiment": "qHTS Assay for Lipid Storage Modulators in Drosophila S3 Cells;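 for cell number change: cells counted by Cell Tracker Red CMTPX staining in the red channel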", "conditions": "BODIPY lipid droplet fluorescence, 18-24 h, cells fed with added oleic acid; cell number change: measured here: cell count max response; series mostly up to 46.1 µM", "outline": "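Drosophila S3 cells got compounds at several concentrations plus oleic acid (400 uM solution). Laser-scanning cytometry with 488 nm excitation read lipid droplets at 500-530 nm and cells at 575-640 nm. Percent activity was relative to 20 uM Triacsin C.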", "units": {"cell number change": "%"}}
{"smiles": "CN1CCN(c2nc(C(N)=O)cc(-c3ccccc3)n2)CC1", "Potency": "inactive", "cell number change": -10.6}
{"smiles": "CC(C)(C)NC(=O)c1cc(-c2ccccc2)n[nH]1", "Potency": "inactive"}
{"smiles": "COCCNC(=O)Cn1c(=O)n(CCCC(=O)NCc2ccc3c(c2)OCO3)c(=O)c2sccc21", "Potency": "inactive", "cell number change": 7.14}
{"smiles": "COc1nc(N2CCCC2)nc(-n2nnc(C(C)=O)c2C)n1", "Potency": "inactive", "cell number change": 9.7}
{"smiles": "Cc1cccc(NC(=O)CCS(=O)(=O)c2ccccc2)n1", "Potency": "inactive", "cell number change": 3.85}
{"smiles": "COc1ccc(NC(=O)CC2C(=O)N(C)C(=S)N2Cc2ccc3c(c2)OCO3)cc1", "note": "(configuration not stated)", "Potency": "inactive", "cell number change": 20}
{"smiles": "COC(=O)[C@H](CC(C)C)NC(=O)CCc1nnc(COc2ccccc2)o1", "Potency": "18.4 µM (active)", "cell number change": -24.9}
{"smiles": "COC(=O)c1ccccc1CSc1nsc(/C=C/N(C)C)c1C#N", "Potency": "inactive", "cell number change": 7.59}
{"smiles": "Cc1ccc(-c2ccc(/C=N/n3cnnc3)o2)cc1", "Potency": "inactive", "cell number change": 8.97}
{"smiles": "CCc1ccc2oc(-c3ccc(NC(C)=O)cc3)nc2c1", "Potency": "11.6 µM (active)"}
{"smiles": "CCS(=O)(=O)N1Cc2ccccc2CC1C(=O)NC(C)C12CC3CC(CC(C3)C1)C2", "note": "(configuration not stated)", "Potency": "23.1 µM (active)", "cell number change": -29.2}
{"smiles": "CC1=CN2C(=N)/C(=C/c3ccc(C)o3)C(=O)N=C2S1", "Potency": "inactive", "cell number change": -10.7}
{"smiles": "Cc1cccc(N2CC3=C(C2=O)C(c2ccccc2)NC(=O)N3C)c1", "note": "(configuration not stated)", "Potency": "inactive", "cell number change": 28.8}
{"smiles": "CCO[C@@H]1OC(C(=O)N2CCN(Cc3ccc4c(c3)OCO4)CC2)=C[C@H](c2ccc3c(c2)OCO3)[C@H]1CCCO", "Potency": "inactive"}
{"smiles": "CC1CN(C/C(=N\\O)C23CC4CC(CC(C4)C2)C3)CC(C)O1", "note": "(configuration not stated)", "Potency": "inactive", "cell number change": -15.5}
{"smiles": "COc1ccc(/C=C/c2c(-c3ccc(OC)cc3)oc3cccnc23)cc1", "Potency": "inactive", "cell number change": -16.2}
{"smiles": "CCC(C(=O)NC1CCCCC1)n1c(SCc2cccc(C)c2)nc2ccncc21", "note": "(configuration not stated)", "Potency": "inactive", "cell number change": -1.51}
{"smiles": "COc1ccc(C(=O)Nc2ccc3[nH]c(-c4cccc(OC)c4)cc(=O)c3c2)cc1", "Potency": "inactive", "cell number change": 4.73}
{"smiles": "COc1ccc(CCC(=O)OCC(=O)Nc2sccc2C(N)=O)cc1", "Potency": "6.51 µM (active)", "cell number change": -27.9}
{"smiles": "COc1ccc(C(=O)O)cc1S(=O)(=O)N1CCN(c2ccccn2)CC1", "Potency": "0.82 µM (active)", "cell number change": 2.78}
{"smiles": "Clc1ccc(CN2CCCCCC2)cc1", "Potency": "inactive", "cell number change": 7.51}
{"smiles": "CC(C)c1onc(C(=O)N2CCCCCC2)c1[N+](=O)[O-]", "Potency": "inactive", "cell number change": -15.8}
{"smiles": "O=C(O)CCCCCN1C(=O)/C(=C/c2ccncc2)SC1=S", "Potency": "inactive", "cell number change": 8.67}
{"smiles": "O=C(CSc1nnc(Cn2c(=O)sc3ccccc32)n1-c1ccccc1)N1CCCC1", "Potency": "inactive", "cell number change": -5.75}
{"smiles": "COc1cc(CNC2CCCCC2OC)cc(OC)c1OC", "note": "(configuration not stated)", "Potency": "inactive", "cell number change": 3.58}
{"smiles": "COc1ccc2c(c1)CCC(C)N2C(=O)C(=O)c1c[nH]c2ccccc12", "note": "(configuration not stated)", "Potency": "inactive"}
{"smiles": "COc1cc(/C=C2/C(=N)N3N=C(C)SC3=NC2=O)ccc1OS(=O)(=O)c1ccc(C)cc1", "Potency": "inactive", "cell number change": -5.04}
{"smiles": "COc1ccc(/C=C2\\SC(=S)N(CCCC(=O)N3CCCCC3CCO)C2=O)cc1", "note": "(configuration not stated)", "Potency": "inactive", "cell number change": -3.77}
